# Screens from PubChem BioAssay.
# Rows were chosen to be rich in hits. Some 1.5% of all compounds tested hit in one or more screens of this group.
# PLCb3 inh = human PLC-beta3 inhibitors, primary screen, biochemical, fluorescence. 1-phosphatidylinositol 4,5-bisphosphate phosphodiesterase beta-3 (Homo sapiens), Q01970. Purified PLC-beta3, fluorogenic substrate. inhibition, % at 12.2 µM. actives 0.18% (n = 370,000); in the data active = inhibition above about 11%;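 note: 0% = median of compound wells on plate and 100% = full blocker control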
# HGIII-sPLA2 inh = human group III sPLA2 inhibitors, primary screen, biochemical, QFRET, BODIPY PC-A2 liposome substrate | Group 3 secretory phospholipase A2 (Homo sapiens), Q9NZ20 | QFRET BODIPY PC-A2 liposome hydrolysis, fluorescence | inhibition, % at 12.2 µM | actives 0.56% (n = 370,000) | AID 743126, 2013;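 active = inhibition above mean plus 3 SD of compounds lying within the high and low control bounds, cut at about 19% in these data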;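 note: 0% = median of test compound wells and 100% = no enzyme DMSO wells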
# DAGLB inh = DAGLB lipase inhibitors, primary screen, biochemical, fluorescence, HTS. Diacylglycerol lipase-beta (Homo sapiens), Q8NCG7. HEK293T DAGLB membrane lysate, EnzChek fluorogenic substrate. inhibition, % at 5.17 µM. actives 0.059% (n = 340,000). AID 504411, 2011; in the data active = inhibition above about 34%;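 note: 0% = enzyme with vehicle and 100% = wells lacking enzyme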
# PLC-gamma1 inh = PLC-gamma1 enzyme inhibitors, primary screen, biochemical, fluorescence, purified enzyme | 1-phosphatidylinositol 4,5-bisphosphate phosphodiesterase gamma-1 (Homo sapiens), P19174 | fluorogenic substrate | inhibition, % at 12.2 µM | actives 0.84% (n = 370,000) | AID 720700, 2013; in the data active = inhibition above about 9.5%
# sPLA2 confirm = human group III sPLA2 inhibitors, confirmation, biochemical, QFRET, triplicate. shares compounds with HGIII-sPLA2 inh. recombinant hGIII-sPLA2, BODIPY PC-A2 QFRET fluorescence. inhibition, % at 12.2 µM. actives 34% (n = 2,000). AID 743280, 2014;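 active = mean inhibition across triplicates above the hit cutoff set in the earlier primary screen, cut at about 19% in these data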;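 note: 0% = enzyme with DMSO and 100% = DMSO wells lacking enzyme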
# BODIPY interf = 535nm fluorescence optical interference, confirmation, artefact control for HGIII-sPLA2 inhibitor project, biochemical, QFRET | inhibition, % at 12.2 µM | actives 8.5% (n = 2,000) | shares compounds with HGIII-sPLA2 inh | BODIPY FL product fluorescence interference;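 active = average inhibition above the solvent-only control mean plus 3 SD, cut at about 6% in these data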;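 note: 0% = DMSO with substrate plus product and 100% = DMSO with substrate alone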
# BODIPY interf DR = 535nm fluorescence optical interference, dose response, artefact control for HGIII-sPLA2 inhibitor project, biochemical, QFRET. shares compounds with HGIII-sPLA2 inh. BODIPY FL product fluorescence interference, cell-free. IC50, µM. 240 tested, under 10 active. AID 743455, 2014;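 active = IC50 at or below 10 µM; inactive = IC50 above 10 µM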
# Starred values were filed as active, the others as inactive; i = inactive; . = not tested or not shown.
SMILES,PLCb3 inh,HGIII-sPLA2 inh,DAGLB inh,PLC-gamma1 inh,sPLA2 confirm,BODIPY interf,others
O=C(NNC(=S)Nc1ccc(Cl)cc1Cl)c1ccc(N2CCOCC2)c([N+](=O)[O-])c1,0,24*,17,4,28*,12*,
COC(=O)C1CN(C2CCCC2)CCS(=O)(=O)N1Cc1ccc(C)cc1 (stereo not drawn),3,1,.,-2,.,.,
Cc1cccc(-c2cccc3c4c([nH]c23)[C@@H]2C[C@H]3[C@@H](C(=O)N2CC4)[C@H](C)ON3C)c1,-346,-7,.,-243,.,.,
CC(C)C1CC(N(C)C)=CC(=S)N1 (stereo not drawn),-96,4,.,-72,.,.,
O=C(Nc1ccccc1C(F)(F)F)OCCCN1CCC2(CCC(c3ccccc3)CC2)C1=O (stereo not drawn),-7,-12,.,4,.,.,
Cc1cc(C)c(S(=O)(=O)N2CCCc3ccccc32)c(C)c1,-4,-1,-8,0,.,.,
O=C(CCn1nnc2ccccc21)N1CCN(c2ccc(F)cc2)CC1,0,3,.,0,.,.,
CCOC(=O)[C@H]1[C@H]2COc3cc(OC)ccc3[C@@H]2N2C(=O)c3cc(F)ccc3NC(=O)[C@@]12C,6,31*,0,1,11,-9,
CCN(CC)C(=O)CC[C@@H]1CC[C@]2(CCCN(C(=O)C(C)(C)C)C2)O1,2,1,.,-1,.,.,
CCC(C)NC(=S)N(Cc1cc2cc(C)ccc2n2nnnc12)CC(C)(C)NC(C)C (stereo not drawn),4,21*,0,6,6,-8,
CCc1ccccc1NC(=O)Cn1cccc1C1=NC(c2ccccc2)CO1 (stereo not drawn),-3,6,-6,2,.,.,
CC(C)Oc1ccc(CSC(=N)N)cc1,1,29*,-6,-1,-4,-8,
CCSc1nnc(NC(=O)NC(C)(C(F)(F)F)C(F)(F)F)s1,0,1,-6,3,.,.,
COc1cc(C=NCC2OCCc3ccccc32)cc(OC)c1 (stereo not drawn),-2,20*,1,1,0,-4,
CCOc1cccc(/C=N/NC(=S)Nc2cc(S(=O)(=O)N3CCOCC3)ccc2N2CCOCC2)c1O,i,23*,13,i,33*,-16,
CCOC(=O)C1CCN(C(=O)COC(=O)c2ccc(Br)o2)CC1,3,-6,-1,-2,.,.,
Nc1ccc(Oc2ccc(N)c([N+](=O)[O-])c2)cc1[N+](=O)[O-],2,-6,21,8,.,.,
O=C(NNc1nc(-c2ccc(Br)cc2)cs1)c1ccco1,-7,46*,2,-7,45*,12*,
Cc1ccc(-c2nnc(Nc3ccc(CC(N)=O)cc3)c3ccccc23)cc1S(=O)(=O)NCC1CCCO1 (stereo not drawn),-84,19*,4,-57,-3,-26,
CC1CCCCN1C(=S)NCCc1ccccc1 (stereo not drawn),3,22*,1,5,9,-6,
Cn1c(-c2cccc3ccccc23)n[nH]c1=S,-1,20*,0,0,5,-4,
N#Cc1ccc(OCC(=O)Nc2ccc(N3CCCC3)cc2)cc1,-14,21*,2,-5,15,-3,
COc1ccc(Nc2nc(-c3ccccc3)c3ccccc3n2)cc1,-3,5,-1,-3,.,.,
CCOC(=O)N1CCN(C(=O)C[C@@H]2C(=O)N(CCc3ccc(Cl)cc3)/C3=C/CCCCC[C@@]32C(=O)OCC)CC1,0,-1,.,1,.,.,
Cc1cccc2sc(NNC(=O)c3ccc(S(=O)(=O)N4CC(C)CC(C)C4)cc3)nc12 (stereo not drawn),-175,47*,-14,-138,47*,3,
CCOC(=O)C1CCN(C(=O)C(C)(C)NC(=O)Nc2ccc(Cl)cc2Cl)CC1,1,6,.,5,.,.,
CCCCn1c(-c2cccnc2)n[nH]c1=S,-1,22*,1,-3,9,-5,
O=C(CSc1nnc(-c2ccncc2)n1-c1ccc(Cl)cc1)c1ccc(Cl)c(Cl)c1,-1,-32,.,-5,.,.,
CC(=O)NC(c1ccco1)c1ccc2cccnc2c1O (stereo not drawn),.,.,2,.,.,.,
O=C(OCc1ccccc1)C1=NNC2C(=O)N(c3ccccc3)C(=O)C12 (stereo not drawn),-8,23*,-2,1,1,-3,
